Measurements: PubChem BioAssay AID686996 (Broad Institute, 2013)
Hit rate of the full screen: of about 350,000 compounds, about 1,900 (0.54%) were called active.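 The calls were made as follows: active = mean inhibition across replicates at least about 35%, with every replicate also reaching that limit (limit read from the data); inconclusive = only one of the two criteria met; inactive = neither criterion met.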 What follows is part of a selection rich in actives, with near analogues and random picks from the rest.

molecular target: Caspase-6 (Homo sapiens) (UniProt P55212); assay: inhibition of CASP6 peptide cleavage – biochemical, VEID-R110 fluorescence, single point, set 2, primary screen (AID 686996); details: purified caspase-6, Z-VEID-R110 cleavage fluorescence; at 12.5 µM; hits give high values;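 also: 0% = median of neutral control wells and 100% = no fluorescence left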
Sequence (P55212 24-179 limits assumed): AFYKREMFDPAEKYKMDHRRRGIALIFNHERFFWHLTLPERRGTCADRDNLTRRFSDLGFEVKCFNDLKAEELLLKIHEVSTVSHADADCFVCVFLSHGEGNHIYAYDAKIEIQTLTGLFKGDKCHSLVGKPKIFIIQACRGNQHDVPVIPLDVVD
Sequence (P55212 194-293 limits assumed): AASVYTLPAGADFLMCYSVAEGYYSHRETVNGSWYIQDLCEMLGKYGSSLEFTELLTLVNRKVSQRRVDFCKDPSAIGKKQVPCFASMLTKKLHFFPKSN

Row | Compound | inhibition
1 | COc1ccc2c3c([nH]c2c1)[C@@H](CO)N(S(C)(=O)=O)CC31CN(CC2CC2)C1 | 0.799% (inactive)
2 | CN(CCOc1ccccc1)C(=O)c1cc(-c2ccco2)nc2ccccc12 | 4.78% (inactive)
3 | Cc1ccc(S(=O)(=O)N2CCN(C(=O)COC(=O)CNC(=O)c3ccc(C(C)(C)C)cc3)CC2)c(C)c1 | 53.3% (active)
4 | O=C(c1snnc1-c1ccccc1)N1CCOCC1 | -0.096% (inactive)
5 | Cc1cc(/C=N/Nc2ccc([N+](=O)[O-])cn2)c(C)n1-c1cccc(C(=O)O)c1 | 40.7% (active)
6 | COc1ccccc1CNc1nc(Nc2ccccc2Cl)c2sccc2n1 | -1.14% (inactive)
7 | COc1cc(C(=O)NCC(c2ccco2)N2CCCC2)ccc1OCc1ccccc1 (stereo not given) | -1.23% (inactive)
8 | COc1ccc(S(=O)(=O)/N=C2\C=C(NS(=O)(=O)c3ccccc3)C(=O)c3ccccc32)cc1 | 55.8% (active)
9 | COc1ccccc1C#Cc1ccc([C@@H]2[C@@H](CO)N3CCCCN(S(C)(=O)=O)C[C@@H]23)cc1 | -2.85% (inactive)
10 | CC(C)c1nc(SCC(=O)Nc2cccc(C(=O)O)c2)c2c3c(sc2n1)CCCC3 | 9.4% (inactive)
11 | COCCNC(=O)Nc1ccc2nc(-c3ccco3)c(-c3ccco3)nc2c1 | 79.9% (active)
12 | CN1C(=O)c2cc(NC(=O)C3CC3)ccc2OC[C@@H]2O[C@@H](CC(=O)NCC3CCCCC3)CC[C@@H]21 | -1.04% (inactive)
13 | CCS(=O)(=O)N1CC2(CN(Cc3cc(F)ccc3F)[C@@H](CO)c3c2c2ccc(OC)cc2n3C)C1 | -1.32% (inactive)
14 | C[C@@H]1CN([C@H](C)CO)S(=O)(=O)c2ccc(C#C[C@@H](C)O)cc2O[C@H]1CN(C)C(=O)CC1CC1 | 0.478% (inactive)
15 | COc1ccc(S(=O)(=O)N2CCC(C(=O)OCC(=O)c3ccccc3)CC2)cc1[N+](=O)[O-] | -8.89% (inactive)
16 | O=C(C[C@H]1CC[C@@H]2[C@H](COC[C@@H](O)CN2C(=O)Nc2cccc(F)c2)O1)NCc1ccccc1F | 0.624% (inactive)
17 | Cc1ccccc1NC(=O)CSC(=O)c1ccccc1 | 1.82% (inactive)
18 | CC(=O)N1CC2(C1)[C@H](c1ccccc1)[C@@H](CO)N2C(=O)Cc1ccccc1 | 0.826% (inactive)
19 | O=c1ccc2c(-c3ccccc3S(=O)(=O)O)c3ccc(O)c(O)c3oc-2c1O | 87.7% (active)
20 | CC(C)NC(=O)Nc1ccc2c(c1)C(=O)N([C@@H](C)CO)C[C@H](C)[C@H](CN(C)C(=O)NC1CCCCC1)OCCCC[C@@H](C)O2 | 1.72% (inactive)
